Screens from PubChem.
A selection: hits, their analogues and other compounds. The true share with any hit is near 8.3%.
FMDV inh – blocks foot and mouth disease virus; FMDV antiviral cell-based qHTS; Potency, µM (doses to about 57.9 µM), actives largely listed as inhibitors; 1.2% of 410,000 active; AID 1159524; calls by dose curve; tested in HEK293T cells; further: read-out not given here; nearly all actives have a fitted effect of over 45% in size
Lassa entry inh – Lassa virus entry inhibition. Lassa virus pseudotype entry inhibition, cell reporter. Potency, µM (highest dose often 37.9 µM), usual class: inhibitors. 1.2% of 300,000 active; calls by dose curve; tested in HEK293 cells; further: nearly all actives have a fitted effect of over 50% in size
HCMV antiviral – human cytomegalovirus inhibition | HFF cells, HCMV-luciferase reporter, 72 h; active compounds read low | activity change, negative = inhibition, % at 57.5 µM | 4.5% of 410,000 active; in the data active means activity change below about -60%; inconclusive means no clear call, values can overlap the other calls; inactive means above about -39%
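HFF cells seeded 16 h at 37C, treated with compounds, infected with luciferase-reporter HCMV at MOI 1 PFU/cell; luciferase read at 72 h post infection, normalized to buffer-only and Salinomycin controls.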
Giardia FBPA inh – inhibitors of Giardia lamblia fructose-1,6-bisphosphate aldolase; purified Giardia FBPA; Potency, µM (series often up to 59.6 µM), hits mostly inhibitors; 0.71% of 290,000 active; further: nearly all actives have a fitted effect of over 55% in size
Target sequence (A8B2U2 whole entry, looked up): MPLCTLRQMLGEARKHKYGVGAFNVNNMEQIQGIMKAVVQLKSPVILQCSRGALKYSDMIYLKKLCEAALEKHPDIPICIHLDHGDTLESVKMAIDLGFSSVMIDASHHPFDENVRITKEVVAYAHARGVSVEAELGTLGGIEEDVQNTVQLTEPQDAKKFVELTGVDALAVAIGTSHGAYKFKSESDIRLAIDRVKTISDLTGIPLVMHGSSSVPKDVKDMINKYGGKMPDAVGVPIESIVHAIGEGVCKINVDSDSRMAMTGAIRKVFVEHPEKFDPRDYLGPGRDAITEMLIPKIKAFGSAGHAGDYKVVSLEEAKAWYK
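40 nM FBPA preincubated 10 min at RT with compound (up to 57.5 uM final), then substrate plus GAPDH/TPI/NAD/arsenate coupling and diaphorase/resazurin added. Fluorescence read after 20 min at RT, 525/598 nm.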
MARV entry inh – Marburg virus entry inhibition. AID 540276. Marburg virus pseudotyped entry inhibition, cell reporter. 1.8% of 300,000 active. Potency, µM (series often up to 37.8 µM), usual class: inhibitors; calls by dose curve; tested in HEK293 cells
HCV inhibitor – HCV inhibition. Huh7.5.1 HCVcc-Cre infection, luciferase reporter, 44 h. Potency, µM (series often up to 41.8 µM), most hits filed as inhibitors. 3.4% of 340,000 active
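HCVcc-Cre virus at an moi near 0.5 was added right after compound to cells cultured 4 h from seeding (1,000 cells/well). Luciferase activity was determined 44 h later, 15 min after substrate addition at RT.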
HCV confirm – HCV inhibition, cherry-pick confirmation; HCVcc-Cre infectious virus cell assay, luciferase, inhibition; 78% of 640 active; shares compounds with HCV inhibitor; AID 720575; Potency, µM (highest dose often 41.8 µM), hits mostly inhibitors; further: nearly all actives have a fitted effect of over 80% in size
HCV host tox – counter-screen for HCV inhibitors: host cell cytotoxicity | 22% of 640 active | HCV host cell line cytotoxicity counterscreen | Potency, µM (highest dose often 41.8 µM), actives largely listed as inhibitors | shares compounds with HCV inhibitor;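 further: 44 h compound exposure; nearly all actives have a fitted effect of over 55% in size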
Large screens that a line does not name were inactive (follow-up assays come after a bar, where shown). Unless noted, the call rests on the fitted dose curve; in most records, active means well fitted curve in the direction sought with a large enough effect; inconclusive means small, poorly fitted or top-dose-only effect, or another doubt; inactive means no such curve, though single readings can be large; an effect the other way counts as inactive or inconclusive.

O=S(=O)(Nc1ccc(-c2ccc(NS(=O)(=O)c3ccccc3)cc2)cc1)c1ccccc1	Lassa entry inh inconclusive, HCV inhibitor 3.2µM (no result: Giardia FBPA inh) | HCV confirm 13µM | HCV host tox inactive
CC(=O)N(C1CC(C)C(C#N)(C#N)C1(C#N)C#N)N(C)C (centres undefined)	FMDV inh inconclusive, MARV entry inh inconclusive, HCV inhibitor 6.3µM | HCV confirm inactive | HCV host tox inactive
COc1ccc(-c2nnc(-c3ccc(C)cc3)o2)cc1	MARV entry inh inconclusive
Cc1ccc(C(=O)Nc2ccccc2N2CCCCC2)cc1[N+](=O)[O-]	FMDV inh inconclusive, HCV inhibitor 2.2µM (no result: Lassa entry inh, MARV entry inh) | HCV confirm 16µM | HCV host tox 28µM
C=CCn1c(-c2cccs2)nc2ccccc21	HCV inhibitor inconclusive | HCV confirm inactive | HCV host tox inactive
O=C(CSc1n[nH]c(-c2cccnc2)n1)Nc1ccc([N+](=O)[O-])cc1	Giardia FBPA inh inconclusive
CCN1CCN(S(=O)(=O)c2cc(OCC(=O)NC3CCCCC3)c(C)cc2Cl)CC1	FMDV inh inconclusive, HCMV antiviral -65, MARV entry inh inconclusive, HCV inhibitor 7.1µM | HCV confirm 4µM | HCV host tox 7µM
C#CCN1C=CC(=O)[C@@H](OC(=O)Nc2ccc(Cl)cc2)[C@H]1c1ccccc1Br	HCV inhibitor 8.9µM (no result: Lassa entry inh, Giardia FBPA inh, MARV entry inh) | HCV confirm inconclusive | HCV host tox inactive
CCCn1c(N)c(C(=O)COc2ccc(Br)cc2F)c(=O)n(C)c1=O	FMDV inh inconclusive, HCMV antiviral inconclusive, HCV inhibitor inconclusive (no result: Lassa entry inh, MARV entry inh) | HCV confirm 22µM | HCV host tox inactive
O=S(=O)(c1ccc(OCC(O)CN2CCN(c3ccc(F)cc3)CC2)cc1)N1CCOCC1 (centres undefined)	none (no result: FMDV inh)
O=S(=O)(c1ccc(NC(=S)N2CCN(c3ccccc3F)CC2)cc1)N1CCOCC1	FMDV inh inconclusive, HCMV antiviral inconclusive, MARV entry inh inconclusive, HCV inhibitor inconclusive
CCNC(=S)/N=C(\N)Nc1nc(C)c2cc(C)ccc2n1	MARV entry inh inconclusive, HCV inhibitor 3.2µM (no result: Lassa entry inh) | HCV confirm inconclusive | HCV host tox inactive
COC(=O)C[C@]1(C(=O)OC)CN(C#N)N(c2ccc(Cl)cc2)C12c1ccccc1-c1ccccc12	FMDV inh 4.5µM, Lassa entry inh 3.2µM, HCMV antiviral -102, MARV entry inh inconclusive, HCV inhibitor 5.6µM | HCV confirm 3.1µM | HCV host tox 7.9µM
O=C(Nc1ccc(S(=O)(=O)Nc2ccccc2)cc1)c1ccc(CN2CCOCC2)cc1	FMDV inh inconclusive, HCMV antiviral -90, HCV inhibitor 2.2µM (no result: Lassa entry inh, MARV entry inh) | HCV confirm 1.8µM | HCV host tox inactive
[O-]/C(=C(\C(=S)Nc1cccc2ccccc12)[n+]1ccccc1)c1cccs1	Giardia FBPA inh inconclusive
COc1ccccc1CNC(=O)Cc1csc(NC(=O)Nc2ccccc2OC)n1	Lassa entry inh inconclusive, MARV entry inh inconclusive, HCV inhibitor inconclusive (no result: Giardia FBPA inh) | HCV confirm 18µM | HCV host tox inactive
CC1=CC[C@@H](COc2ccccc2)O[C@@]2(C1)C(=O)Nc1cccc(Br)c12	Lassa entry inh inconclusive (no result: FMDV inh, HCMV antiviral, Giardia FBPA inh, HCV inhibitor)
CCCCc1nc2c(c3c1C[C@H](C)OC3)CN(C(=O)N[C@@H](C)c1ccccc1)CC2	none (no result: FMDV inh, Lassa entry inh, HCMV antiviral, MARV entry inh, HCV inhibitor)
COc1ccc(OC)c(-c2cc(C(=O)NCc3ccco3)no2)c1	HCV inhibitor inconclusive | HCV confirm 28µM | HCV host tox inactive
CSc1ccc(CNC(=O)Cn2nc(N3CCN(c4ccccc4)CC3)ccc2=O)cc1	FMDV inh inconclusive (no result: Giardia FBPA inh, MARV entry inh, HCV inhibitor)
COc1cc(/C=C/C(=O)O)cc(OC)c1	none (no result: Lassa entry inh, HCMV antiviral, MARV entry inh)
CCN1CCN(CCCOc2ccc(-c3ccccc3)cc2)CC1	MARV entry inh inconclusive, HCV inhibitor 2.8µM (no result: FMDV inh) | HCV confirm 14µM | HCV host tox inactive
C/C(CC1CC2=C(CC1(C)C)C(C)(C)CCC2)=N\NC(N)=S (centres undefined)	FMDV inh inconclusive, Lassa entry inh inconclusive, HCMV antiviral -65, MARV entry inh inconclusive, HCV inhibitor 5.6µM | HCV confirm 14µM | HCV host tox inconclusive
Cc1cc(SCC(=O)c2ccccc2)n2ncc(-c3ccccc3)c2n1	HCV inhibitor inconclusive (no result: Lassa entry inh, MARV entry inh) | HCV confirm inconclusive | HCV host tox inactive
CCC(=NCCN1CCOCC1)c1c(O)n(-c2ccccc2C)c(=O)[nH]c1=O	none
CCCCCNc1nc2sc3c(c2c(=O)n1-c1cccc(Cl)c1)CCN(C)C3	HCMV antiviral inconclusive, MARV entry inh inconclusive, HCV inhibitor 1µM | HCV confirm 2.2µM | HCV host tox inactive
O=C1S/C(=C/c2ccc(N3CCOCC3)o2)C(=O)N1Cc1c(F)cccc1Cl	MARV entry inh inconclusive, HCV inhibitor inconclusive | HCV confirm 13µM | HCV host tox inactive
CSCC[C@H](NC(=O)[C@H](Cc1c[nH]c2ccccc12)NC(=O)CCNC(=O)OC(C)(C)C)C(=O)N[C@@H](CC(=O)O)C(=O)N[C@@H](Cc1ccccc1)C(N)=O	none (no result: FMDV inh, Lassa entry inh, HCMV antiviral, MARV entry inh, HCV inhibitor)
CCOC(=O)CSc1nnc(Cc2ccccc2)n1-c1cccc(Cl)c1	none (no result: HCMV antiviral, Giardia FBPA inh)
COc1ccc(/C=N/Nc2nc(-c3cccc(S(=O)(=O)N4CCCC4)c3)cs2)c(OC)c1	FMDV inh inconclusive, Lassa entry inh inconclusive, HCMV antiviral -65, MARV entry inh inconclusive, HCV inhibitor 4µM | HCV confirm 10µM | HCV host tox inactive
Cn1ncc2c(NCCc3ccccc3)nc(Cl)nc21	HCV inhibitor inconclusive (no result: Giardia FBPA inh) | HCV confirm 25µM | HCV host tox inactive
Cc1ccccc1NC(=O)c1c(C)oc2ccc(O)c(CN3CCCC3)c12	MARV entry inh inconclusive (no result: Giardia FBPA inh, HCV inhibitor)
C[N+]1(C)CC[C@@H](OC(=O)[C@@](O)(c2ccccc2)C2CCCC2)C1	none (no result: FMDV inh, Lassa entry inh, HCMV antiviral, MARV entry inh, HCV inhibitor)
O=C(Nc1ccc2c(c1)Cc1ccccc1-2)c1cccnc1	Lassa entry inh inconclusive, HCV inhibitor 6.3µM | HCV confirm inactive | HCV host tox inactive
O=C(Cn1c(SCCOc2ccccc2Cl)nc2ccccc21)N1CCOCC1	none (no result: Giardia FBPA inh, HCV inhibitor)
Clc1ccc2nc(-c3ccc(Br)s3)cn2c1	Lassa entry inh 8.2µM, Giardia FBPA inh inconclusive, MARV entry inh inconclusive, HCV inhibitor inconclusive | HCV confirm 6.3µM | HCV host tox inconclusive
CCCCSc1nc2sc3c(c2c(=O)n1-c1ccccc1)CCN(C)C3	HCV inhibitor inconclusive (no result: Lassa entry inh, MARV entry inh) | HCV confirm 13µM | HCV host tox inactive
O=C(O)c1cc(O)c2c(c1)[C@@H]([C@H]1c3cc(C(=O)O)cc(O)c3C(=O)c3c(O[C@@H]4O[C@H](CO)[C@@H](O)[C@H](O)[C@H]4O)cccc31)c1cccc(OC3O[C@H](CO)[C@@H](O)[C@H](O)[C@H]3O)c1C2=O (some centres undefined)	none (no result: Lassa entry inh, Giardia FBPA inh, MARV entry inh)
CCc1ccc(-c2cc(C)no2)cc1S(=O)(=O)N1CCN(c2ccccn2)CC1	FMDV inh inconclusive, MARV entry inh inconclusive, HCV inhibitor inconclusive (no result: Giardia FBPA inh)
CSc1cccc2sc(NC(=O)C3=COCCO3)nc12	none (no result: Giardia FBPA inh)
CC[C@H](C)[C@H](NC(=O)[C@H](Cc1ccc(O)cc1)NC(=O)[C@@H]1CCCN1C(=O)[C@@H](N)CCCN=C(N)N)C(=O)N[C@@H](CC(C)C)C(=O)O	none (no result: FMDV inh, Lassa entry inh, HCMV antiviral, MARV entry inh, HCV inhibitor)
